Assay results reported in PubChem BioAssay (NCI).
Compounds without any hit were thinned out: in the full panel of roughly 83,000, 20% have a hit.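 Each cell line was grown in a 96-well plate and treated with one concentration of compound for 48 hours. Values below 10 were considered active.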 Values without a mark were called inactive. Activity calls are given as the source filed them.

Assays:
Assay in all cases: NCI-60 one-dose screen, 48 h (100 = growth as untreated, 0 = no growth, -100 = all killed)
Details in all cases: 10 µM unless noted
NCI-H23 lung = system: NCI-H23 lung
NCI-H226 lung = system: NCI-H226 lung
NCI-H322M lung = system: NCI-H322M lung
HOP-62 NSCLC = system: HOP-62 NSCLC
NCI-H460 lung = system: NCI-H460 lung
HOP-92 NSCLC = system: HOP-92 NSCLC
NCI-H522 lung = system: NCI-H522 lung
A549/ATCC NSCLC = system: A549/ATCC NSCLC
786-0 renal = system: 786-0 renal
COLO 205 colon = system: COLO 205 colon
DU-145 prostate = system: DU-145 prostate
K-562 leukemia = system: K-562 leukemia
MALME-3M melanoma = system: MALME-3M melanoma
MDA-MB-231 breast = system: MDA-MB-231 breast
RXF 393 renal = system: RXF 393 renal
SF-268 CNS = system: SF-268 CNS
SF-295 CNS = system: SF-295 CNS
SF-539 CNS = system: SF-539 CNS
UACC-257 melanoma = system: UACC-257 melanoma
M14 melanoma = system: M14 melanoma

| SMILES | growth (NCI-H23 lung) | growth (NCI-H226 lung) | growth (NCI-H322M lung) | growth (HOP-62 NSCLC) | growth (NCI-H460 lung) | growth (HOP-92 NSCLC) | growth (NCI-H522 lung) | growth (A549/ATCC NSCLC) | growth (786-0 renal) | growth (COLO 205 colon) | growth (DU-145 prostate) | growth (K-562 leukemia) | growth (MALME-3M melanoma) | growth (MDA-MB-231 breast) | growth (RXF 393 renal) | growth (SF-268 CNS) | growth (SF-295 CNS) | growth (SF-539 CNS) | growth (UACC-257 melanoma) | growth (M14 melanoma) |
| --- | --- | --- | --- | --- | --- | --- | --- | --- | --- | --- | --- | --- | --- | --- | --- | --- | --- | --- | --- | --- |
| Cn1c(C#N)ccc1-c1ccc(F)c(NC(=O)c2ccc(F)cc2)c1 | 80.6% | 105% | 97.9% | 75.8% | 80.2% | 70.5% | 76.2% | 83.2% | 84.8% | 90.9% | 94.3% | 23.6% | 91.2% | 73.7% | 85.3% | 81.9% | 68.8% | 73.8% | 107% | 59.8% |
| COc1ccc(C=Nc2c(C(=O)Nc3cccc(Cl)c3C)sc3nc(C)c(C(=O)/C=C/c4ccc(OC)cc4)cc23)cc1 | 31.2% | 53.8% | 43.1% | 46.5% | 8.92% (active) | 79.2% | 0.467% (active) | 30.8% | 21.5% | 11.2% | 14.7% | 17.1% | 44.4% | 2.5% (active) | -44.4% (active) | 29.9% | 18.5% | -30.6% (active) | 55.6% | -3.16% (active) |
| Cc1c2ccccc2nc2cc3c(cc12)[C@H]1CC[C@]2(C)C(=O)CC[C@H]2[C@@H]1CC3 | 98.5% | 91.8% | 98.5% | 105% | 97.3% | 86.9% | 81.6% | 86.5% | 98% | 109% | 106% | 90.2% | 108% | 91.6% | 101% | 89.5% | 99.9% | 96.5% | 98.3% | 102% |
| Cc1cc(N2CCN(CC(=O)Nc3ccc4c(ccn4Cc4ccccc4)c3)CC2)nc(N2CCOCC2)n1 | 83.8% | 84.3% | 90.4% | 91.1% | 95.2% | 45.4% | 73.8% | 73.6% | 84.6% | 98.2% | 95.4% | 60.5% | 85.7% | 93.4% | 63.9% | 92.9% | 84% | 98.2% | 80.2% | 90.1% |
| O=c1cc(CP(=O)(O)O)c2cc(O)c(-c3ccccc3)cc2o1 | 101% | 101% | 101% | 103% | 104% | 95.7% | 94.7% | 106% | 104% | 108% | 105% | 105% | 103% | 111% | 105% | 99% | 101% | 104% | 101% | 97.6% |
| CCOC(=O)C(CCN(C)C)c1ccccc1 (stereo not given) | 94.4% | 90.3% | 91.9% | 88.8% | 105% | 78.8% | 84.5% | 91.8% | 98.1% | 116% | 105% | 107% | 96% | 99% | 90.4% | 90% | 101% | 96.2% | 94.2% | 106% |
| O=C(NCCCCO)c1cncnc1Nc1ccc2c(ccn2Cc2cccc(F)c2)c1 | 97.6% | 100% | 72.9% | 94.4% | 101% | 92.1% | 76.9% | 84.4% | 92.4% | 97.7% | 96.2% | 82.5% | 93.9% | 69.3% | 101% | 99.3% | 97.6% | 94.4% | 96.7% | 89.9% |
